# About 83,000 compounds went through this panel and 20% of them were active in at least one assay; those are over-represented in the sample as a whole.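 Percent growth is the endpoint: 0 to 100 indicates growth inhibition (40 means 60% inhibition), 0 means no net growth, and negative values indicate cell death.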 Unmarked numbers belong to inactive results. Activity calls are given as the source filed them. The calls were made as follows: active = growth percent below 10; inactive = the rest.
# System: SR leukemia
# Assay: NCI-60 one-dose screen, 48 h (100 = growth as untreated, 0 = no growth, -100 = all killed)
# Settings: 10 µM
row,SMILES,growth
1,O=C(COc1ccc(-c2nc3ccccc3[nH]2)cc1)N=Nc1c(O)[nH]c2ccccc12,1.13% (active)
2,C[C@]12CC[C@H]3[C@@H](CC=C4C[C@@H](O)CC[C@@]43C)[C@@H]1CC[C@@H]2C(=O)C/C=N/O,91.6%
3,COc1ccc(N2CCN(c3nc(-c4ccccc4)c(C#N)c(=O)[nH]3)CC2)cc1,89.7%
4,CCCCCCCCCCCC(=O)NCCCN(C)C,2.57% (active)
5,COc1cccc(-c2nnc(COc3ccc(-c4nc5ccccc5[nH]4)cc3OC)o2)c1,7.26% (active)
6,N/C(=N\O)c1cn(C2OC(CO)C(O)C2O)c2ncnc(N)c12 (stereo unspecified),-4.39% (active)
7,Nc1ccc(C2=CC(c3ccc(Cl)cc3)N3C=CSC3=N2)cc1 (stereo unspecified),-11.5% (active)
8,O=[N+]([O-])c1cc2ncccc2c2ncccc12,74%
9,O=C(CCc1ccccc1)N1CCN(C(=O)CCc2ccccc2)CC1,94.3%
10,COc1ccc(CCc2nc3cc(-c4c(C)noc4C)ccc3n2CCN2CCOCC2)cc1,39%
11,CCOC(=O)C(=O)Cc1cccnn1,101%
12,FC(F)(F)c1ccc(-c2nc(-c3nc4cc(Cl)c(Cl)cc4[nH]3)c3ccccn23)cc1,84.2%
13,COc1cc(CSc2nc3ccc(C)cc3c(=O)n2-c2ccccc2)cc(OC)c1OC,20.3%
14,CC(C)C[C@H](NC(=O)Cn1ccc2ccccc2c1=O)B(O)O,9.81% (active)
15,CCCCC(=O)N(c1ccc(Nc2c3ccccc3nc3cc([N+](=O)[O-])ccc23)cc1)S(C)(=O)=O,5.36% (active)
16,N#Cc1ncc(-c2cc(F)ccc2F)c(NC2CCCCCC2)n1,81.6%
17,Cc1nnc2c3nnc(-c4ccc(Cl)cc4)n3c3ccccc3n12,77%
18,O=CNc1c(Cl)cc2c(c1Cl)Cc1cc([N+](=O)[O-])ccc1-2,57%
19,O=C(Nc1ccc(OS(=O)(=O)Cc2ccccc2)cc1)C12CC3CC(CC(C3)C1)C2,30.3%

row,SMILES,growth
1,COc1cc(CSc2nc3ccc(C)cc3c(=O)n2Cc2ccccc2)cc(OC)c1OC,18%
2,CC(=O)[C@H]1CC[C@H]2[C@@H]3CC[C@@H]4CC=C(C=O)C[C@]4(C)[C@H]3CC[C@]12C,73.5%
3,O=[N+]([O-])c1ccc(Br)o1,108%
4,CCc1nn2c(-c3cc(OC)c(OC)c(OC)c3)c(-c3cc(OC)c(OC)c(OC)c3)nc2s1,61.9%
5,N#Cc1c2c([nH]c(=O)c1C(N)=O)CCCCC2,108%
6,COC(=O)[C@]12CC[C@@H](C)[C@H](C)[C@@H]1C1=CC[C@@H]3[C@@]4(C)CC(=O)[C@H](O)[C@@]5(C)COC(=C45)C[C@@]3(C)[C@]1(C)CC2,-31.7% (active)
7,C=CCNCCCN1C(=O)c2ccc3c4c(ccc(c24)C1=O)C(=O)N(CCCNCC=C)C3=O,-12.8% (active)
8,COc1ccc(Cn2cc3c(c2-c2cc(OC)c(OC)c(OC)c2)CCc2cnoc2-3)cc1N,14.8%
9,Cc1ccc2nc(-c3ccc(OCC(=O)N=Nc4c(O)[nH]c5ccccc45)cc3)[nH]c2c1,-17.5% (active)
10,COc1cc(OC)cc(-c2n/c(=C\c3c(O)[nH]c4ccc(OC)cc34)cc3c2=Nc2ccccc2-3)c1,9.3% (active)
11,O=c1ccc2nc(-c3ccccc3)nn(-c3ccccc3)c-2c1,-20.2% (active)
12,NS(=O)(=O)c1ccc(N2N=C(c3ccc(-c4ccccc4)cc3)CC2c2ccc(Cl)cc2)cc1 (stereo unspecified),73.5%
13,O=C(NC1CCCC1)c1ccc(N2CCC(NCc3cccc(C(F)(F)F)c3)CC2)cc1,0.0064% (active)
14,COc1cc(OC)cc(-c2ccc(-c3ccc(C(=N)N)cn3)o2)c1,0.771% (active)
15,COc1ccc(-c2oncc2-c2cc(OC)c3c(c2)OCO3)cc1,7.62% (active)
16,COc1cc2ccnc(C=O)c2cc1OC,1.19% (active)
17,N#Cc1ccc(-n2cnc(NC(=O)[C@H]3CCN(C#N)C3)c2)cc1,6.48% (active)
18,Oc1ccccc1-c1nnc(Cn2c(Cc3cccc4ccccc34)nc3ccccc32)o1,94.8%
19,Fc1ccc(Nc2ccnc(N3CCN(c4ccnc5cc(Cl)ccc45)CC3)n2)cc1,31%

# System: RPMI-8226 leukemia
# Assay: as above
# Settings: 10 µM
row,SMILES,growth
1,O=C(COc1ccc(-c2nc3ccccc3[nH]2)cc1)N=Nc1c(O)[nH]c2ccccc12,71.5%
2,C[C@]12CC[C@H]3[C@@H](CC=C4C[C@@H](O)CC[C@@]43C)[C@@H]1CC[C@@H]2C(=O)C/C=N/O,59.6%
3,COc1ccc(N2CCN(c3nc(-c4ccccc4)c(C#N)c(=O)[nH]3)CC2)cc1,91.3%
4,CCCCCCCCCCCC(=O)NCCCN(C)C,78.4%
5,COc1cccc(-c2nnc(COc3ccc(-c4nc5ccccc5[nH]4)cc3OC)o2)c1,51%
6,N/C(=N\O)c1cn(C2OC(CO)C(O)C2O)c2ncnc(N)c12 (stereo unspecified),-43.6% (active)
7,Nc1ccc(C2=CC(c3ccc(Cl)cc3)N3C=CSC3=N2)cc1 (stereo unspecified),-21.3% (active)
8,O=[N+]([O-])c1cc2ncccc2c2ncccc12,82.8%
9,O=C(CCc1ccccc1)N1CCN(C(=O)CCc2ccccc2)CC1,92.3%
10,COc1ccc(CCc2nc3cc(-c4c(C)noc4C)ccc3n2CCN2CCOCC2)cc1,-5.7% (active)
11,CCOC(=O)C(=O)Cc1cccnn1,102%
12,FC(F)(F)c1ccc(-c2nc(-c3nc4cc(Cl)c(Cl)cc4[nH]3)c3ccccn23)cc1,71.5%
13,COc1cc(CSc2nc3ccc(C)cc3c(=O)n2-c2ccccc2)cc(OC)c1OC,54.9%
14,CC(C)C[C@H](NC(=O)Cn1ccc2ccccc2c1=O)B(O)O,11.9%
15,CCCCC(=O)N(c1ccc(Nc2c3ccccc3nc3cc([N+](=O)[O-])ccc23)cc1)S(C)(=O)=O,35%
16,N#Cc1ncc(-c2cc(F)ccc2F)c(NC2CCCCCC2)n1,57.8%
17,Cc1nnc2c3nnc(-c4ccc(Cl)cc4)n3c3ccccc3n12,95%
18,O=CNc1c(Cl)cc2c(c1Cl)Cc1cc([N+](=O)[O-])ccc1-2,13.9%
19,O=C(Nc1ccc(OS(=O)(=O)Cc2ccccc2)cc1)C12CC3CC(CC(C3)C1)C2,35%

row,SMILES,growth
1,COc1cc(CSc2nc3ccc(C)cc3c(=O)n2Cc2ccccc2)cc(OC)c1OC,54.1%
2,CC(=O)[C@H]1CC[C@H]2[C@@H]3CC[C@@H]4CC=C(C=O)C[C@]4(C)[C@H]3CC[C@]12C,58.1%
3,O=[N+]([O-])c1ccc(Br)o1,106%
4,CCc1nn2c(-c3cc(OC)c(OC)c(OC)c3)c(-c3cc(OC)c(OC)c(OC)c3)nc2s1,71.3%
5,N#Cc1c2c([nH]c(=O)c1C(N)=O)CCCCC2,103%
6,COC(=O)[C@]12CC[C@@H](C)[C@H](C)[C@@H]1C1=CC[C@@H]3[C@@]4(C)CC(=O)[C@H](O)[C@@]5(C)COC(=C45)C[C@@]3(C)[C@]1(C)CC2,-32% (active)
7,C=CCNCCCN1C(=O)c2ccc3c4c(ccc(c24)C1=O)C(=O)N(CCCNCC=C)C3=O,11.3%
8,COc1ccc(Cn2cc3c(c2-c2cc(OC)c(OC)c(OC)c2)CCc2cnoc2-3)cc1N,25.7%
9,Cc1ccc2nc(-c3ccc(OCC(=O)N=Nc4c(O)[nH]c5ccccc45)cc3)[nH]c2c1,25.7%
10,COc1cc(OC)cc(-c2n/c(=C\c3c(O)[nH]c4ccc(OC)cc34)cc3c2=Nc2ccccc2-3)c1,77.8%
11,O=c1ccc2nc(-c3ccccc3)nn(-c3ccccc3)c-2c1,-8.63% (active)
12,NS(=O)(=O)c1ccc(N2N=C(c3ccc(-c4ccccc4)cc3)CC2c2ccc(Cl)cc2)cc1 (stereo unspecified),63.4%
13,O=C(NC1CCCC1)c1ccc(N2CCC(NCc3cccc(C(F)(F)F)c3)CC2)cc1,71.3%
14,COc1cc(OC)cc(-c2ccc(-c3ccc(C(=N)N)cn3)o2)c1,-50% (active)
15,COc1ccc(-c2oncc2-c2cc(OC)c3c(c2)OCO3)cc1,23.8%
16,COc1cc2ccnc(C=O)c2cc1OC,50.6%
17,N#Cc1ccc(-n2cnc(NC(=O)[C@H]3CCN(C#N)C3)c2)cc1,16.2%
18,Oc1ccccc1-c1nnc(Cn2c(Cc3cccc4ccccc34)nc3ccccc32)o1,95.8%
19,Fc1ccc(Nc2ccnc(N3CCN(c4ccnc5cc(Cl)ccc45)CC3)n2)cc1,23.9%
